Percent Effect data for twelve compounds are collected here from ChEMBL document CHEMBL3988442, “University of Dundee, Small-Polar-MMV Screening Library” (2021).

Common to all, as to parameters: scale not given: direction of the effect not stated beside the values
Assay [1] has as its target Protein translocase subunit SecA (Escherichia coli (strain K12)) (UniProt P10408). Nature of the assay: Assay to Identify E. coli SecA ATPase Inhibitors. As to conditions: 30 µM. It counts as functional.
Assay [2] addresses T1, Ubiquitin-activating enzyme e1, putative (Leishmania donovani (strain BPK282A1)) (UniProt E9BSI1).
T1 sequence (whole entry): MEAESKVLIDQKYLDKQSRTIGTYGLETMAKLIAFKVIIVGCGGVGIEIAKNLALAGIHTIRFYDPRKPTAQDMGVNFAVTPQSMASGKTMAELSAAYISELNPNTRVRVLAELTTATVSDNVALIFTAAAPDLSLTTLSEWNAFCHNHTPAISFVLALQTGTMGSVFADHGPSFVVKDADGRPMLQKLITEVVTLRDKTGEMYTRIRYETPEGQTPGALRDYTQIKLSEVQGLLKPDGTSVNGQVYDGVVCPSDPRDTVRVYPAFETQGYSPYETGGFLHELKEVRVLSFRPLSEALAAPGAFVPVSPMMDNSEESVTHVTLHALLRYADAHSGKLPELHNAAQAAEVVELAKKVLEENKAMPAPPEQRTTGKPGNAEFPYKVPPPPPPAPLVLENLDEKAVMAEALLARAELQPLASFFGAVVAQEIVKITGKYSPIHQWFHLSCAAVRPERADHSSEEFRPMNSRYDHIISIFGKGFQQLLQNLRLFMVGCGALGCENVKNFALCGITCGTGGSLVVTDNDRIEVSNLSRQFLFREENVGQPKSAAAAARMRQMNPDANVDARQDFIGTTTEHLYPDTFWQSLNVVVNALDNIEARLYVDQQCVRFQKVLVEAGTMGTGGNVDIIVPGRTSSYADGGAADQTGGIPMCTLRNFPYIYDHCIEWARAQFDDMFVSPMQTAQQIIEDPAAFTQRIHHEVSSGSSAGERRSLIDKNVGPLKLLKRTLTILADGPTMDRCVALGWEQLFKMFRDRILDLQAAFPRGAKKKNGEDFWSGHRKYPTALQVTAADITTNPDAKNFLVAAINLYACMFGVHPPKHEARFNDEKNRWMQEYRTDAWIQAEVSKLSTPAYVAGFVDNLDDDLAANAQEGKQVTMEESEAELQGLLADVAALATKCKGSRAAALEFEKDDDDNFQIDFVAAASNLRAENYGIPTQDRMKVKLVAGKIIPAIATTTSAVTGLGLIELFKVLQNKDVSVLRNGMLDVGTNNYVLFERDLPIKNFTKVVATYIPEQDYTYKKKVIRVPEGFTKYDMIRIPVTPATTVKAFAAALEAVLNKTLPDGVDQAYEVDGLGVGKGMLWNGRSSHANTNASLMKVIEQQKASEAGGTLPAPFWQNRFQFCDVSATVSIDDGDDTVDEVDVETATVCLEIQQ
In words: Leishmania donovani Ubiquitin Activating Enzyme (LdE1). The conditions noted are these: 30 µM. It counts as functional.

In assay [3] the target is Sialic acid-binding Ig-like lectin 9 (Homo sapiens) (UniProt Q9Y336). Nature of the assay: Hs-Siglec9 ALPHAscreen SOP 20170721. The conditions noted are these: 10 µM. In general terms: In Alpha technology, singlet oxygen from a donor bead excites a nearby acceptor bead.
The next assay deals with Trypanosoma cruzi. Nature of the assay: Trypanosoma cruzi phosphomannomutase and mannose-1-phosphate guanylyltransferase assay. The conditions noted are these: 10 µM. It counts as functional.
Assay [4] addresses T2, Arginase-2, mitochondrial (Homo sapiens) (UniProt P78540).
T2 sequence (whole entry): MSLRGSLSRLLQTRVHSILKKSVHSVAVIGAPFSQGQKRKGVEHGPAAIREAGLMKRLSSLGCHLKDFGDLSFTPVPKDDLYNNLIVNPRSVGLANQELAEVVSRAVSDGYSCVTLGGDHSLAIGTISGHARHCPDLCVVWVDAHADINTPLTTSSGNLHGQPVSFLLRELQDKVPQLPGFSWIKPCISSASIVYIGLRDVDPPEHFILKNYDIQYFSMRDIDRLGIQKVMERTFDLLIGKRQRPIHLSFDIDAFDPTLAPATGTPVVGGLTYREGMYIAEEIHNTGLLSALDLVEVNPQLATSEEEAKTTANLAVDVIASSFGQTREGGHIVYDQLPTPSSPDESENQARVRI
Nature of the assay: in vitro enzyme assay to detect the production of urea directly proportional to the activity of Arginase II. Note: in the data most compounds retested in dose-response had high values. It counts as functional. The conditions noted are these: 33.3 µM.

For assay [5], the target named is T3, Proteasome subunit beta (Trypanosoma cruzi) (UniProt O96673).
T3 sequence (whole entry): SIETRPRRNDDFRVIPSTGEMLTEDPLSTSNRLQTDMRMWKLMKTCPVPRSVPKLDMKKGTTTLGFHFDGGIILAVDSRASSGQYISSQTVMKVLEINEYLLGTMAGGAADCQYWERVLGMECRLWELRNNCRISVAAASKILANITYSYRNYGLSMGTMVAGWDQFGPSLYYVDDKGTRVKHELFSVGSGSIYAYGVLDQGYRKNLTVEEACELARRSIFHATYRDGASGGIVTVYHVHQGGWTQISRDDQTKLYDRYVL
Nature of the assay: Trypanosoma cruzi proteasome chymotrypsin-like activity (TcProtChymo) assay. Note: in the data most compounds retested in dose-response had high values. As to conditions: 9.37 µM. It counts as functional.

Another assay is filed under the species Homo sapiens. In words: To identify inhibition of the IFN signalling (Jak-Stat) pathway via expression of an eGFP reporter gene under the control of an IFN-stimulated response element (ISRE) containing MxA promoter. It counts as functional. As to conditions: 30 µM. Background: In a reporter assay the amount or activity of a reporter protein is the signal.

Assay [6] deals with T4, Tyrosyl-tRNA synthetase, putative (Trypanosoma cruzi (strain CL Brener)) (UniProt Q4DSP6).
T4 sequence (whole entry): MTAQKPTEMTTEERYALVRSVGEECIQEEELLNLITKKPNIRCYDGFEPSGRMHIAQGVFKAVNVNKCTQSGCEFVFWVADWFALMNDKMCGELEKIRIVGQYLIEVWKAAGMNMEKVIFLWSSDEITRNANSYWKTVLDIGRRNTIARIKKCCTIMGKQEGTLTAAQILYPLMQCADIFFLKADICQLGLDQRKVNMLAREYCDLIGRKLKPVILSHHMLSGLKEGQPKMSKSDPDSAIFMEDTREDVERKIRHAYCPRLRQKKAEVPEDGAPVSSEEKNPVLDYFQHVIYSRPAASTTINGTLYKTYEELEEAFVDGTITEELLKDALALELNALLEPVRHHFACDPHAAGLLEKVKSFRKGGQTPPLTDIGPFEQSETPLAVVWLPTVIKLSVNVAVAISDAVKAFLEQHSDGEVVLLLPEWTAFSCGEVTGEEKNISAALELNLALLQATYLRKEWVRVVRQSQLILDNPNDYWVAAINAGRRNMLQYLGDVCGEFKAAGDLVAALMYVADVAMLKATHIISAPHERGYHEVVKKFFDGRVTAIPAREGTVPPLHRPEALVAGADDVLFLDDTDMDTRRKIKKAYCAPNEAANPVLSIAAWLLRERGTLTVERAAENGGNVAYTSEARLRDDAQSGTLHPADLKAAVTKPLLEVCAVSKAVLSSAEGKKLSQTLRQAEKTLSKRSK
Nature of the assay: Trypanosoma cruzi tyrosyl tRNA synthetase (TcYRS) _High Tyrosine SOP. Note: in the data most compounds retested in dose-response had high values. As to conditions: 30 µM. Type of assay: functional.

Assay [7] has as its target T4, Tyrosyl-tRNA synthetase, putative (Trypanosoma cruzi (strain CL Brener)). Nature of the assay: Trypanosoma cruzi tyrosyl tRNA synthetase (TcYRS) SOP. It counts as functional. As to conditions: 30 µM.
Assay [8] concerns the target Chromo domain-containing protein 1 (Saccharomyces cerevisiae (strain ATCC 204508 / S288c) (Baker's yeast)) (UniProt P32657). In words: ScCHD-1 Enzyme Inhibition Assay. Note: in the data most compounds retested in dose-response had high values. It counts as functional. As to conditions: 30 µM.

For part of these data: Potency and affinity values are given separately.

Protein translocase subunit SecA (Escherichia coli (strain K12)), sequence (P10408 whole entry): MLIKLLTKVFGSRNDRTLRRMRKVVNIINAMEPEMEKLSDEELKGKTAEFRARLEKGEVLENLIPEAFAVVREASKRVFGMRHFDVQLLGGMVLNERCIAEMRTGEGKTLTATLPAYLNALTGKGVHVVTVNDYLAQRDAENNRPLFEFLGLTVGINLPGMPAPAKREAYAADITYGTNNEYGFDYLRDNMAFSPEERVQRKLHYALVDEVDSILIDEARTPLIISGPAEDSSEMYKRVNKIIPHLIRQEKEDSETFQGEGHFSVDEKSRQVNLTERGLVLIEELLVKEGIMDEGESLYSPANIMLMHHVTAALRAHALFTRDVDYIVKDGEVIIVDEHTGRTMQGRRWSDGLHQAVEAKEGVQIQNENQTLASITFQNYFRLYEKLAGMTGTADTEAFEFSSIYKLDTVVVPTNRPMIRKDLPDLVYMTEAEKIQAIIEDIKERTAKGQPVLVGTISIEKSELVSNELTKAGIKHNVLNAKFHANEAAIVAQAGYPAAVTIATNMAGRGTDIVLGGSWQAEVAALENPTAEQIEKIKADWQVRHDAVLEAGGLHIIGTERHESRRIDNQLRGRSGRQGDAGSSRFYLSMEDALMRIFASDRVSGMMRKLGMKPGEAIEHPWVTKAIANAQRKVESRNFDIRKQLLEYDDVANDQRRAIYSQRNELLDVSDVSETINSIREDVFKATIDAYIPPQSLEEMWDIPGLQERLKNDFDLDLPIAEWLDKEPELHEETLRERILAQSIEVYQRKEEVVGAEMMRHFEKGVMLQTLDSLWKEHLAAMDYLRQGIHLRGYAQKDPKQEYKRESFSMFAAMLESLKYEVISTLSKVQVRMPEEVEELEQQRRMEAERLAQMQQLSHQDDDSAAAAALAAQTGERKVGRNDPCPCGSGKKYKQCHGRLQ
Sialic acid-binding Ig-like lectin 9 (Homo sapiens), sequence (Q9Y336 whole entry): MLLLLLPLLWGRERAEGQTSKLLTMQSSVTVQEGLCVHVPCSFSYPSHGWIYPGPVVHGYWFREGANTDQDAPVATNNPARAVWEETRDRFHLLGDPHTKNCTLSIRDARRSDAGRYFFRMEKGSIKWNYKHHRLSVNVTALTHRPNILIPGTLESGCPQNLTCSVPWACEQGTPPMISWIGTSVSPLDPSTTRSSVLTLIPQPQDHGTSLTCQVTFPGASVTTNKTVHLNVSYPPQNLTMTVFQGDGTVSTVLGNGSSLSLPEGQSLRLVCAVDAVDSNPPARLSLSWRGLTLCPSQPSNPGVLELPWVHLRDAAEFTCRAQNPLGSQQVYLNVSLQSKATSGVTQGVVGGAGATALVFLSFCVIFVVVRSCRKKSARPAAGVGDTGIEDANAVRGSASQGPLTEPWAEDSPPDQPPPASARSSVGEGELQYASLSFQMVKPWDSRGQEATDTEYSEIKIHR
Chromo domain-containing protein 1 (Saccharomyces cerevisiae (strain ATCC 204508 / S288c) (Baker's yeast)), sequence (P32657 whole entry, the tested form may be a part): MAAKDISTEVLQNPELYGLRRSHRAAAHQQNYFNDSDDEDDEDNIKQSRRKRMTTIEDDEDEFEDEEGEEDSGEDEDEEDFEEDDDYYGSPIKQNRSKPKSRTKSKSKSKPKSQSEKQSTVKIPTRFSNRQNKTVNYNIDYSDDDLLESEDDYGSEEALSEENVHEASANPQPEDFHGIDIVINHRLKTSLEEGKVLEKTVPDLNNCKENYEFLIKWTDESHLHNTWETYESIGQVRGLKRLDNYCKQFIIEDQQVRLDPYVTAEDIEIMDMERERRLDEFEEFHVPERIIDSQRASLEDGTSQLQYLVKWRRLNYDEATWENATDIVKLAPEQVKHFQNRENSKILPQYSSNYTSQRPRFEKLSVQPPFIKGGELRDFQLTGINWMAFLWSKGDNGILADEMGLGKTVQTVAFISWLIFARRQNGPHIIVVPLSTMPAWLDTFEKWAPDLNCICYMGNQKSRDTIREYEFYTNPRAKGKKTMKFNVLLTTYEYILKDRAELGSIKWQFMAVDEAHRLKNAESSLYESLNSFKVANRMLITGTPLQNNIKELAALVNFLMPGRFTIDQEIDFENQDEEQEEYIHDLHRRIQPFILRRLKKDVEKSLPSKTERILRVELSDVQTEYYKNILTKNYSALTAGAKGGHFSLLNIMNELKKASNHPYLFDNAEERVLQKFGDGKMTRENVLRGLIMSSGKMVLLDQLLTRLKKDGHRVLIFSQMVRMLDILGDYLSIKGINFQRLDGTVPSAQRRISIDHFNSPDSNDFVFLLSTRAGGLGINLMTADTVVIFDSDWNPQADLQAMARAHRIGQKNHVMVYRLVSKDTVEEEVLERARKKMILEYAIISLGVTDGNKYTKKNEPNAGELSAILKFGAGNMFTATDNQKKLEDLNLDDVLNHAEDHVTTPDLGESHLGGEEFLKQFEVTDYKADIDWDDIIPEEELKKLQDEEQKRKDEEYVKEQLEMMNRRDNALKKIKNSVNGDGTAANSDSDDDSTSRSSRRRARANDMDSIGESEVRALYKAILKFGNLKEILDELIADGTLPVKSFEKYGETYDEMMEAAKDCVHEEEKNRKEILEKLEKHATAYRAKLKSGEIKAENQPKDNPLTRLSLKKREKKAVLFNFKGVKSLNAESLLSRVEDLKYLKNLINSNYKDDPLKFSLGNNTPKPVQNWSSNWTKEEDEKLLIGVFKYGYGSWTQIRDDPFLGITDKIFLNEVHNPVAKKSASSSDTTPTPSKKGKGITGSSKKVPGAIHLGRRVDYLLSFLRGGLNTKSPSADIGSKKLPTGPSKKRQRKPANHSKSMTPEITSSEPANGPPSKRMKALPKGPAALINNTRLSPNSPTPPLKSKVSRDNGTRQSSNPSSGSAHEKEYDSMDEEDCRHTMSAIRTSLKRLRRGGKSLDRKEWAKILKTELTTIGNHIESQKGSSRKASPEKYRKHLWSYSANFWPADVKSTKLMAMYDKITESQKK

For the compound `CC(C)CCC(=O)NC(C)c1nnc2n1CCCCC2` (stereo not given), the Percent Effect was -1.02% in assay [1]; 10.4% in assay [2]; 4.23% in [3]; 2.42% in the assay on Trypanosoma cruzi; -0.205% in assay [4]; 6.84% in [5]. The Percent Effect is -5.87% in the assay filed under Homo sapiens, 2.94% in [6], 7.06% in [7] and -9.02% in assay [8].

As to `COc1ccc(CN2CCC3(CC2)NC(=O)CC3c2ccncc2)cc1` (stereo not given), the Percent Effect in assay [1] was -7.89%; in assay [2], -6.49%; in assay [3] it was 3.29%; in the assay with Trypanosoma cruzi, -2.43%; in [4], -4.05%; in [5], 9.27%. For the same compound, the Percent Effect is 5.38% in the assay listed under Homo sapiens, -0.526% in [6], 2.56% in [7] and -1.91% in assay [8].

Regarding `O=C1COC2(COCCN(Cc3ccsc3)C2)CN1c1ccc(F)cc1` (stereo not given), the Percent Effect in assay [1] is -4.18%; in assay [2] it was 1.3%; in assay [3], 13.2%; in the assay with Trypanosoma cruzi it was -5.36%; in [4] it was 1.22%; in assay [5], 10.3%. The Percent Effect in the assay listed under Homo sapiens was -0.829%; in [6], 4.74%; in assay [7], 7.69%; in assay [8], -1.9%.

With `CCOC(=O)N1CCN(C(=O)c2sc(-c3ccccc3F)nc2C)CC1`, the Percent Effect was -2.12% in [1]; 5.41% in assay [2]; 6.21% in [3]; 0.097% in the assay on Trypanosoma cruzi; 30.4% in assay [4]; 13.5% in [5]. Besides, the Percent Effect in the assay listed under Homo sapiens was -3.93%; in [6] it was 4.79%; in [7], 14.6%; in [8], -4.07%.

For the compound `Cc1ccsc1C(=O)N1Cc2ccccc2C2(CCN(C)CC2)C1`, the Percent Effect was -4.41% in assay [1]; -1.3% in assay [2]; -5.71% in assay [3]; -5.55% in the assay with Trypanosoma cruzi; -2.02% in [4]; 5.56% in [5]. In addition, the Percent Effect was -24.7% in the assay filed under Homo sapiens, 1.58% in [6], 2.56% in [7] and -2.8% in assay [8].

For `O=C(NCCn1ccnc1)N1CCN(c2nccs2)CC1`, the Percent Effect in assay [1] was -0.752%; in assay [2] it was 15.6%; in [3] it was -5.93%; with Trypanosoma cruzi, -7.28%; in [4], 4.71%; in [5] it was 18.2%. For the same compound, the Percent Effect is 6.33% in the assay listed under Homo sapiens, 2.94% in [6], 7.06% in assay [7] and -11.9% in assay [8].

Turning to `CCOc1ccc(CN2CCN(C(=O)c3ccc(C)n3C)CC2)cc1`, the Percent Effect in assay [1] was -2.75%; in assay [2] it was 5.33%; in assay [3], 3.18%; in the assay with Trypanosoma cruzi, 1.41%; in [4], -4.43%; in assay [5] it was 12.1%. The Percent Effect was 8.63% in the assay listed under Homo sapiens, 6.84% in assay [6], 15.4% in [7] and -10.5% in [8].

For `CC(C)C(NC(=O)Cn1ccc(=O)n(C)c1=O)c1ccc(F)cc1` (stereo not given), the Percent Effect is 1.48% in [1]; 18.2% in assay [2]; -2.41% in [3]; -7.09% in the assay with Trypanosoma cruzi; 5.53% in assay [4]; 7.19% in assay [5]. For the same compound, the Percent Effect was 22.3% in the assay listed under Homo sapiens, 6.86% in [6], 18.8% in assay [7] and -8.33% in assay [8].

Consider `Cc1noc(C)c1C(=O)NCc1ccc(N2CCOC(C)C2)nc1` (stereo not given), for which the Percent Effect in assay [1] is -2.58%; in assay [2], 21.3%; in assay [3] it was -1.63%; in the assay with Trypanosoma cruzi, -0.402%; in assay [4] it was -0.887%; in assay [5], 12.5%. Further, the Percent Effect in the assay listed under Homo sapiens was 9.59%; in assay [6], 2.63%; in [7] it was 15.4%; in assay [8], -13.6%.

With `Cc1cc(C)n(C2CCCN(C(=O)COCC(F)(F)F)C2)n1` (stereo not given), the Percent Effect is -4.46% in assay [1]; 2.56% in assay [2]; 11.4% in assay [3]; 0.657% in the assay on Trypanosoma cruzi; 6.15% in assay [4]; -7.59% in [5]. For the same compound, the Percent Effect in the assay filed under Homo sapiens was -11.3%; in [6], 1.44%; in assay [7], -1.21%; in assay [8], -0.331%.

Take `COCc1ncc(CN2CCC(Oc3ccccc3OC)CC2)cn1`: the Percent Effect in assay [1] is -4.09%; in assay [2] it was 2.7%; in assay [3], 1.93%; with Trypanosoma cruzi it was -3.59%; in assay [4] it was 3.85%; in assay [5] it was 9.59%. Also, the Percent Effect in the assay listed under Homo sapiens is 1.55%; in assay [6] it was 5.85%; in [7] it was 14.6%; in assay [8], -3.8%.

Consider `CC(C)CC(=O)N1C[C@@H]2CCN(c3ncccn3)C[C@@H]2C1`, for which the Percent Effect in assay [1] was -0.224%; in assay [2], 11.7%; in [3], -0.117%; with Trypanosoma cruzi, 0.375%; in assay [4], -5.02%; in [5], 14.2%. For the same compound, the Percent Effect in the assay listed under Homo sapiens is 17.9%; in [6], 0%; in [7], -10%; in [8], -10.7%.
